Experimental data taken from PubChem BioAssay (Tox21).
Several values for one entry are separate records, joined by “and”; a condition that tells them apart may be missing. Identical values can stand only once. Records with an inconclusive call do not appear. Entries that show only a call come without a potency. Where a structure was tested more than once in an assay, its records may differ in their call. Activity calls are given as the source filed them. The call rests on the fitted dose curve; in most records, active means well fitted curve in the direction sought with a large enough effect in the repeat runs; inconclusive means weak or mixed curves; inactive means no such curve, though single readings can be large; an effect the other way counts as inactive or inconclusive.

How the values were obtained:
[1] = A CellTox Green Cytotoxicity Assay to monitor cytotoxicity in HEK293 cells - 40 hour (AID 1224871); further: nearly all actives have a fitted effect of over 45% in size; further: potency means the concentration at half of the fitted maximal effect
Summary of the method: (§1)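 Seeding of HEK293 cells together with cytotoxicity dye preceded a 5 h incubation at 37 C/5% CO2. Test compounds in DMSO were then added and fluorescence monitored across 40 h.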

[2] = qHTS RealTime-Glo MT Cell Viability Assay in HEK293 cells - 16 hour (AID 1224872); further: nearly all actives have a fitted effect of over 50% in size; further: potency means the concentration at half of the fitted maximal effect
Summary of the method: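 Quantitative high-throughput screen of the Tox21 10K library in HEK293: cells and RealTime-Glo reagents plated together, compound added at 5 h, luminescence monitored through 40 h at 37 C.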

[3] = qHTS RealTime-Glo MT Cell Viability Assay in HepG2 cells - 8 hour (AID 1224873); further: nearly all actives have a fitted effect of over 55% in size; further: potency means the concentration at half of the fitted maximal effect
Summary of the method: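 HepG2 cells (600/well) mixed with RealTime-Glo MT reagent, settled 5 h at 37 C/5% CO2 before compound addition. Nonlytic NanoLuc luminescence from viable-cell prosubstrate reduction read repeatedly during 40 h treatment at 37 C.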

[4] = qHTS RealTime-Glo MT Cell Viability Assay in HEK293 cells - 40 hour (AID 1224874); conditions: RealTime-Glo luminescence; max response: stronger effect = lower value; further: nearly all actives have a fitted effect of over 50% in size; further: potency means the concentration at half of the fitted maximal effect
Summary of the method: (§2)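 Tox21 screen in HEK293 using RealTime-Glo MT chemistry, with cells and reagent co-dispensed. Luminescence proportional to viable cell number was captured at intervals during 40 h compound exposure at 37 C.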

[5] = A CellTox Green Cytotoxicity Assay to monitor cytotoxicity in HEK293 cells - 24 hour (AID 1224875); further: nearly all actives have a fitted effect of over 45% in size; further: potency means the concentration at half of the fitted maximal effect
Summary of the method: as §1

[6] = A CellTox Green Cytotoxicity Assay to monitor cytotoxicity in HepG2 cells - 16 hour (AID 1224876); further: nearly all actives have a fitted effect of over 45% in size; further: potency means the concentration at half of the fitted maximal effect
Summary of the method: (§3)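 Nonlytic assay: viable cells exclude the dye, so fluorescence scales with cell death. HepG2 at 600 cells/well, compounds added after 5 h, signal read across 40 h.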

[7] = qHTS RealTime-Glo MT Cell Viability Assay in HepG2 cells - 32 hour (AID 1224877); further: nearly all actives have a fitted effect of over 55% in size; further: potency means the concentration at half of the fitted maximal effect
Summary of the method: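 Compound treatment began 5 h after plating HepG2 cells (600/well) with NanoLuc luciferase and prosubstrate. Plates stayed at 37 C for 40 h; luminescence was captured at six time points, 0 h through 40 h.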

[8] = A CellTox Green Cytotoxicity Assay to monitor cytotoxicity in HepG2 cells - 24 hour (AID 1224878); further: nearly all actives have a fitted effect of over 45% in size; further: potency means the concentration at half of the fitted maximal effect
Summary of the method: as §3

[9] = A CellTox Green Cytotoxicity Assay to monitor cytotoxicity in HepG2 cells - 40 hour (AID 1224879); further: nearly all actives have a fitted effect of over 40% in size; further: potency means the concentration at half of the fitted maximal effect
Summary of the method: as §3

[10] = qHTS RealTime-Glo MT Cell Viability Assay in HEK293 cells - 0 hour (AID 1224880)
Summary of the method: as §2

| SMILES | Potency [1] | Potency [2] | Potency [3] | max response [4] | Potency [5] | Potency [6] | Potency [7] | Potency [8] | Potency [9] | Potency [10] | Potency [4] |
| --- | --- | --- | --- | --- | --- | --- | --- | --- | --- | --- | --- |
| NCCS(=O)(=O)O | inactive | inactive | inactive | 13.2% (inactive) and 2.94% (inactive) | inactive | inactive | inactive | inactive | inactive | inactive |  |
| CNC[C@H](O)c1ccc(O)c(O)c1 | inactive | inactive | inactive | 2.12% (inactive) and 11.8% (inactive) | inactive | inactive | inactive | inactive | inactive | inactive |  |
| C=CCOC(=O)C(=C)C | inactive | inactive | inactive | 2.76% (inactive) and 2.11% (inactive) | inactive | inactive | inactive | inactive | inactive | inactive |  |
| Nc1ccc2c(O)cc(S(=O)(=O)O)cc2c1 | inactive | inactive | inactive |  | inactive |  |  | inactive | inactive | inactive | 6.17 µM (active) |
| CC1(C)C(C=C(Cl)Cl)C1C(=O)OCc1cccc(Oc2ccccc2)c1 (stereo not drawn) | inactive | inactive | inactive | -20.8% (inactive) and -17.3% (inactive) | inactive |  | inactive | inactive | inactive | inactive |  |
| Cc1cccc(Nc2ccccc2C(=O)O)c1C | inactive | inactive | inactive | -11.8% (inactive) and 1.92% (inactive) | inactive |  | inactive | inactive | inactive | inactive |  |
| Nc1ccc(O)c(N)c1 | inactive | inactive |  | -10.8% (inactive) and -11.4% (inactive) | inactive | inactive | inactive |  | inactive |  |  |
| Cc1ccc(/C(=C\CN2CCCC2)c2ccccn2)cc1 | inactive | inactive |  | -3.85% (inactive) | inactive | inactive | inactive | inactive | inactive | inactive |  |
| CCCCCCCC/C=C\CCCCCCCC(=O)O | inactive | inactive | inactive | 12.6% (inactive) and 4.42% (inactive) | inactive | inactive |  | inactive | inactive | inactive |  |
| COc1ccc(C(=O)c2ccccc2O)c(O)c1 | 34.6 µM (active) | inactive | inactive | -10.4% (inactive) | inactive | inactive |  | inactive | inactive | inactive |  |
| Clc1ccc(Sc2cc(Cl)c(Cl)cc2Cl)cc1 | inactive | inactive |  | -26.8% (inactive) and 1% (inactive) | inactive | inactive | inactive | inactive | inactive | inactive |  |
| COc1ccc2nc(N)sc2c1 | inactive | inactive | inactive | 7.94% (inactive) | inactive | inactive |  | inactive | inactive | inactive |  |
| COCCOCCOCCO | inactive | inactive | inactive | 4.57% (inactive) and 6.41% (inactive) | inactive | inactive |  |  | inactive | inactive |  |
| CN(C)CCCN1c2ccccc2Sc2ccc(Cl)cc21 | 43.6 µM (active) | 30.9 µM (active) and 21.3 µM (active) | 54.9 µM (active) |  | 49 µM (active) |  | 34.7 µM (active) and 23.9 µM (active) |  | 24.5 µM (active) and 21.3 µM (active) |  | 21.9 µM (active) and 21.3 µM (active) |
| CC[C@]12CCCN3CCc4c(n(c5ccccc45)[C@@](O)(C(=O)OC)C1)[C@@H]32 | inactive | inactive | inactive | -23.5% (inactive) | inactive |  |  | inactive | inactive | inactive |  |
| CC(=O)Oc1c(C)c(C)c2c(c1C)CC[C@@](C)(CCC[C@H](C)CCC[C@H](C)CCCC(C)C)O2 | inactive | inactive | inactive | 0.83% (inactive) and -4.95% (inactive) | inactive | inactive |  | inactive | inactive | inactive |  |
| Cc1ccc(C(C)(C)C)cc1 | inactive | inactive | inactive | 0.538% (inactive) | inactive |  |  | inactive | inactive | inactive |  |
| O=C1CCc2ccccc2O1 | inactive | inactive | inactive | 3.8% (inactive) and -0.872% (inactive) |  | inactive | inactive | inactive | inactive | inactive |  |
| O=C(O)COCCN1CCN(C(c2ccccc2)c2ccc(Cl)cc2)CC1 (stereo not drawn) | inactive | inactive | inactive | 5.07% (inactive) and 2.04% (inactive) | inactive |  |  |  | inactive | inactive |  |
| CC(=O)Oc1ccc(C(c2ccc(OC(C)=O)cc2)c2ccccn2)cc1 | inactive | inactive | inactive | -20.4% (inactive) | inactive |  | inactive | inactive | inactive |  |  |
| C=C[Si](OCCOC)(OCCOC)OCCOC | inactive | inactive | inactive | 5.17% (inactive) and 4.57% (inactive) | inactive |  |  | inactive | inactive | inactive |  |

| SMILES | Potency [1] | Potency [2] | Potency [3] | max response [4] | Potency [5] | Potency [6] | Potency [7] | Potency [8] | Potency [9] | Potency [10] | Potency [4] |
| --- | --- | --- | --- | --- | --- | --- | --- | --- | --- | --- | --- |
| O=C(CCCN1CCC(O)(c2ccc(Cl)cc2)CC1)c1ccc(F)cc1 | 49 µM (active) and inactive | 13.8 µM (active) and 5.35 µM (active) | 49 µM (active) and inactive |  |  | 43.6 µM (active) and inactive | 49 µM (active) and inactive | 24.5 µM (active) | 24.5 µM (active) and 26.8 µM (active) | inactive | 21.9 µM (active) and 8.49 µM (active) |
| C=C[C@H]1CN2CC[C@H]1C[C@H]2[C@H](O)c1ccnc2ccc(OC)cc12 | inactive | inactive | inactive | -26.3% (inactive) and -11.8% (inactive) | inactive |  |  |  | inactive | inactive |  |
| CCC/C=C/C=O | inactive | inactive | inactive | -4.27% (inactive) and 1.77% (inactive) | inactive |  | inactive | inactive | inactive | inactive |  |
| CCC(=O)O[C@H]1[C@H](O[C@@H]2[C@@H](C)[C@H](O[C@H]3C[C@@](C)(OC)[C@@H](O)[C@H](C)O3)[C@@H](C)C(=O)O[C@H](CC)[C@@](C)(O)[C@H](O)[C@@H](C)C(=O)[C@H](C)C[C@@]2(C)O)O[C@H](C)C[C@@H]1N(C)C | 28.9 µM (active) and inactive | inactive | inactive | -5.5% (inactive) |  | inactive |  | inactive | inactive | inactive |  |
| c1ccc2ncccc2c1 | inactive | inactive | inactive | -2.01% (inactive) and 11.7% (inactive) | inactive |  |  | inactive | inactive | inactive |  |
| OC[C@H]1O[C@@H]2O[C@H]3[C@H](O)[C@@H](O)[C@@H](O[C@H]4[C@H](O)[C@@H](O)[C@@H](O[C@H]5[C@H](O)[C@@H](O)[C@@H](O[C@H]6[C@H](O)[C@@H](O)[C@@H](O[C@H]7[C@H](O)[C@@H](O)[C@@H](O[C@H]1[C@H](O)[C@H]2O)O[C@@H]7CO)O[C@@H]6CO)O[C@@H]5CO)O[C@@H]4CO)O[C@@H]3CO | inactive | inactive | inactive | -4.99% (inactive) and 23.3% (inactive) | inactive |  |  |  | inactive | inactive |  |
| C=CCNCC=C | inactive | inactive | inactive | 4.5% (inactive) and 4.18% (inactive) | inactive |  | inactive | inactive | inactive | inactive |  |
| CCCCCCCCCCCCO | 4.84 µM (active) | inactive |  | -4.3% (inactive) and -1.21% (inactive) | inactive | inactive | inactive | inactive | inactive | inactive |  |
| Oc1c(Cl)ccc(Cl)c1Cl | inactive | inactive | inactive | -14% (inactive) and -18.1% (inactive) | inactive |  |  |  | inactive | inactive |  |
| NCCN | inactive | inactive |  | 7.37% (inactive) and 0.29% (inactive) | inactive | inactive | inactive and 21.9 µM (active) | inactive | inactive | inactive |  |
| C=CCCCCCCCCCC | inactive | inactive | inactive | 3.4% (inactive) and -2.24% (inactive) | inactive |  | inactive |  | inactive | inactive |  |
| CC(C)=CCO | inactive | inactive | inactive | 4.01% (inactive) and 0.683% (inactive) | inactive | inactive | inactive |  | inactive | inactive |  |
| COC(=O)c1ccc(C)cc1 | inactive | inactive | inactive | 1.02% (inactive) and 6.36% (inactive) | inactive | inactive |  | inactive | inactive | inactive |  |
| CCCCCC=O | inactive | inactive |  | -0.468% (inactive) and 7.09% (inactive) | inactive | inactive | inactive | inactive | inactive | inactive |  |
| CCO[Si](CCCNC(N)=O)(OCC)OCC | inactive | inactive | inactive | -7.6% (inactive) and 2.5% (inactive) | inactive | inactive |  |  | inactive | inactive |  |
| CC/C(=C(/CC)c1ccc(O)cc1)c1ccc(O)cc1 | inactive | 15.4 µM (active) and 30.9 µM (active) | inactive |  | inactive |  |  | inactive | inactive | inactive | 12.2 µM (active) and 27.5 µM (active) and 19 µM (active) |
| CC/C=C\C/C=C\C/C=C\CCCCCCCC(=O)O | inactive | inactive |  | -5.49% (inactive) and 15.2% (inactive) | inactive | inactive | inactive | inactive | inactive | inactive |  |
| CC(C)[C@@H]1CC[C@@H](C)CC1=O | inactive | inactive | inactive | -0.963% (inactive) and 5.54% (inactive) | inactive |  |  |  | inactive | inactive |  |
| CC(=O)OC(C)C | inactive | inactive | inactive | -9.76% (inactive) and -7.44% (inactive) | inactive | inactive |  |  | inactive | inactive |  |
| C[N+](C)(C)CCO | inactive | inactive | inactive | 15.9% (inactive) and 6.06% (inactive) | inactive |  | inactive |  | inactive | inactive |  |
| CCC(Cc1c(I)cc(I)c(N)c1I)C(=O)O (stereo not drawn) | inactive | inactive | inactive | 3.1% (inactive) and 8.35% (inactive) | inactive |  | inactive |  | inactive | inactive |  |
